Bioassay records deposited in PubChem by The Scripps Research Institute Molecular Screening Center.
M1 PAM parental: M1 PAM counterscreen hit in parental CHO-K1 cells; ATP EC20, Fluo-8 calcium fluorescence; 0% at ATP EC20, 100% at ATP max; activation, % at 3 µM; 360,000 tested, 0.02% active; AID 602247;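 active = activation above the run cutoff, the mean activation of all test compounds plus 3 SD, cut at about 40% in these data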;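 also: peak over basal fluorescence ratio in a 140 s read after ATP addition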
CHRM1 antagonist: antagonists of human M1 muscarinic receptor; P11229; CHO-K1 hM1, Fluo-8 calcium fluorescence, ACh EC80 antagonist; inhibition, % at 3 µM; 360,000 tested, 1.3% active; AID 588852;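 active = percent inhibition above its own plate's cutoff, namely the mean of that plate's compound wells plus 3 SD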;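 also: peak over basal fluorescence ratio during 140 s after agonist addition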
Target sequence (P11229 whole entry, looked up): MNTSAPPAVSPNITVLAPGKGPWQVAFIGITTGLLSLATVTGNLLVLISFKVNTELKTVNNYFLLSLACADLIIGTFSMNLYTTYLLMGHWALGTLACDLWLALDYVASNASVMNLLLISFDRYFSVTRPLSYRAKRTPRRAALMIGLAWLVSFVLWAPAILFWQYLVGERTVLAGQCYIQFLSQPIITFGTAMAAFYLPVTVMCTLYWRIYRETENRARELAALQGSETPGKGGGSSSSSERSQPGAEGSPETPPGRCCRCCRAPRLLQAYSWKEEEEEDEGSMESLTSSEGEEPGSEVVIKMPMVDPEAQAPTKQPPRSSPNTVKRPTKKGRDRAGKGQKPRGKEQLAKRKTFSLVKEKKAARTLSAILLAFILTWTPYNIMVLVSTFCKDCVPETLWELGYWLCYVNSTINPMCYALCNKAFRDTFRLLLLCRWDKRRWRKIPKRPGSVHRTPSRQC
M1 PAM: human CHRM1 positive allosteric modulation; 360,000 tested, 0.088% active; AID 588819; activation, % at 3 µM; CHO-K1 hM1, Fluo-8 calcium fluorescence, ACh EC20; 0% = ACh EC20, 100% = maximal ACh; P11229; in the data active = activation above about 19%, passing the limit was not always enough
CHO-K1 Ca ag: M1 agonist counterscreen hit in parental CHO-K1 cells; Fluo-8 calcium fluorescence; scaled to maximal ATP response, vehicle zero; activation, % at 3 µM; 360,000 tested, 0.48% active; AID 602248; in the data active = activation above about 15%;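 also: untransfected CHO-K1 host cells lacking M1 receptor as counterscreen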
CHO-K1 Ca antag: M1 antagonist counterscreen hit in parental CHO-K1 cells | ATP-induced calcium, Fluo-8 fluorescence | inhibition, % at 3 µM | 360,000 tested, 0.6% active | AID 602250;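 active = inhibition above a per-plate cutoff, the plate's mean sample inhibition plus 3 SD, cut at about 24% in these data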
CHRM1 agonist: human M1 muscarinic receptor agonism. P11229. CHO-K1 hM1, Fluo-8 calcium fluorescence, agonist mode; 0% DMSO, 100% acetylcholine EC100. activation, % at 3 µM. 360,000 tested, 0.33% active. AID 588814;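 active = activation above the run's mean compound activation plus 3 SD, cut at about 16% in these data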;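 also: peak over basal fluorescence ratio within a 140 s kinetic read after compound addition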
Hits are given with their value; i = inactive; nt = no result given. An excerpt weighted towards active compounds, which were near 2.3% of everything screened.

SMILES | M1 PAM parental | CHRM1 antagonist | M1 PAM | CHO-K1 Ca ag | CHO-K1 Ca antag | CHRM1 agonist
O=C(CN1CCN(C(c2ccccc2)c2ccccc2)CC1)N1CCOCC1 | i | 63.1 | i | i | i | i
Cc1cccc(C)c1NC(=O)C1c2ccccc2OCC(=O)N1CCc1c[nH]c2ccccc12 (centres undefined) | i | nt | nt | i | i | nt
CCOC(=O)C1=CCN(S(=O)(=O)c2ccc(Cl)cc2)C1c1ccccc1 (centres undefined) | i | i | i | i | i | i
O=C1Nc2c(ccc(Cl)c2Cl)C(=O)C1(F)c1ccccc1 (centres undefined) | i | i | i | i | i | i
O=C1C(Cl)=C(N2CCCC2)C(=O)N1c1ccc(F)cc1 | i | i | i | i | i | i
O=C(CN1CCCCCC1)NN(Cc1ccccc1)c1ccccc1 | i | 55.8 | i | i | i | i
COc1ccc(/C=C/C(=O)Nc2cccc(C(C)=O)c2)cc1 | i | i | i | 19 | i | i
COc1ccc(S(=O)(=O)N2CCOCC2)cc1NC(=O)c1ccc(S(=O)(=O)N2CCCCC2)cc1 | i | i | i | i | i | i
COc1ccc(-n2nc(C(=O)NCC(=O)NCCCN3CCCCCC3)c3ccccc3c2=O)cc1Cl | i | 50.1 | i | i | i | i
O=C(CCNS(=O)(=O)c1ccccc1)OCC(=O)c1ccc[nH]1 | i | i | i | i | i | i
COc1ccc(OC)c(-c2cc(C3CCN(c4cc(Cl)nc(N)n4)CC3)[nH]n2)c1 | i | i | i | i | 25 | i
O=C(CNC(=O)c1ccc(Cl)cc1Cl)OCN1C(=O)c2ccccc2C1=O | i | i | i | i | i | i
CCCOc1ccc(C(=O)Nc2cc(S(=O)(=O)N3CCOCC3)ccc2N2CCOCC2)cc1 | i | i | i | i | i | i
NCCc1nnc(SCc2ccc(F)cc2)o1 | i | i | i | i | i | i
O=C(O)C(c1ccccc1)N1C(=O)c2ccccc2C1=O (centres undefined) | i | i | i | i | i | i
COc1ccc(CN(CCNC(=O)CCCCC(=O)NCCN(Cc2ccc(OC)cc2)C(C)C)C(C)C)cc1 | i | 73.5 | i | i | i | i
O=C(Cn1cccc1C(=O)c1ccccc1)NCc1ccccc1 | i | i | i | i | i | i
COc1cccc(N(C(=O)c2sc(C)nc2C)C(C(=O)NCC2CCCO2)c2ccccc2)c1 (centres undefined) | i | i | i | i | 27 | i
CC1CN(C)C(C)C/C1=N/Oc1ccccc1[N+](=O)[O-] (centres undefined) | i | 42 | i | i | i | i
O=C(Nc1ccccc1)Nc1nnc([C@H]2C[C@H](O)[C@@H](CO)O2)s1 | i | i | i | i | 26 | i
COc1cc(/C=C/C(=O)NC(=O)c2ccccc2O)ccc1O | i | i | i | i | i | i
Cc1ccc(Nc2nc(N)nc(CN3CCN(c4ccccc4F)CC3)n2)cc1 | i | i | i | i | i | i
CCOC(=O)CSc1nc2ccc(NC(=O)CSc3nnnn3Cc3ccccc3)cc2s1 | i | i | i | i | i | i
Cn1c(CCN2CCN(c3ccccn3)CC2)nc2cc(NC(=O)COc3ccccc3)ccc21 | i | 58 | i | i | i | i
Cc1c(P(=S)(c2ccccc2)c2ccccc2)[n+]2ccccc2n1CCc1ccccc1 | i | 47.5 | i | i | i | i
SMILES | M1 PAM parental | CHRM1 antagonist | M1 PAM | CHO-K1 Ca ag | CHO-K1 Ca antag | CHRM1 agonist
CCc1nc2ccc(C(=O)NCCOc3ccc(OC)cc3)cn2c1N(C)Cc1ccc(OC)cc1 | i | 30.4 | i | i | i | i
CCOC(=O)C1CCCN(C2=NC(=O)/C(=C/c3ccc(N(C)C)cc3)S2)C1 (centres undefined) | i | i | i | i | i | 24.4
CCN(CC)C(=O)Oc1ccc(Cl)c2cccnc12 | i | i | i | i | i | i
O=C(NNC(=O)c1ccccc1O)c1ccc(Cl)c(S(=O)(=O)N2CCc3ccccc32)c1 | i | 38 | i | i | 40 | i
Cc1cc(OCc2cc(C(=O)N3CCC(Oc4cccnc4)CC3)no2)cc(C)c1Cl | i | 30.8 | i | i | 25.5 | i
CCOc1cccc(C2/C(=C(/O)c3ccc4c(c3)CC(C)O4)C(=O)C(=O)N2Cc2ccncc2)c1 (centres undefined) | i | i | i | i | i | i
COc1ccccc1OCC(O)Cn1c(=N)n(CCN2CCCCC2)c2ccccc21 (centres undefined) | i | 19 | i | i | i | i
O=C(CCCc1c[nH]c2ccccc12)Nc1ccc(S(=O)(=O)Nc2ncccn2)cc1 | i | i | i | i | i | i
Cc1cccc(C(=O)NC(=S)NNC(=O)c2cccs2)c1 | i | i | i | 15 | i | 19
COc1ccc(S(=O)(=O)N2CCCCCC2)cc1C(=O)N(C)Cc1ccc(F)cc1 | i | i | 25.1 | i | i | i
COCCNc1ccc([N+](=O)[O-])cc1C(=O)NC1CCCc2ccccc21 (centres undefined) | i | i | i | i | i | i
Cc1[nH]c(=O)c(S(=O)(=O)c2ccccc2)c(C)c1Cl | i | i | i | i | i | i
COc1cccc(CC2(CO)CCN(CC3=CC[C@H]4C[C@@H]3C4(C)C)CC2)c1 | i | 36.3 | i | i | i | i
CCCC[C@@H]1CNCCN1CCc1cc(C(F)(F)F)cc(C(F)(F)F)c1 | i | 33.6 | i | i | i | i
COc1cccc(CNS(=O)(=O)c2ccc3c(c2)N(C(C)=O)CCO3)c1 | i | i | i | i | i | i
CC1=CC(C)(C)N=C(Nc2ccc(C)cc2)S1 | i | 58 | i | i | i | i
Cc1ccc(F)cc1NC(=O)CSc1n[nH]c(N)n1 | i | i | i | i | i | i
CC1(C(=O)NS(=O)(=O)c2cccc(OC(F)F)c2)CCN1C(=O)c1ccccc1CCc1ccccc1 (centres undefined) | i | i | i | i | i | i
CN(C)CCCN(C(=O)CCc1ccccc1)c1nc2c(F)cccc2s1 | i | i | i | 18 | i | i
CCOC(=O)c1c(C)sc2c1N(C(=O)CN(CC)CC)c1cc(Cl)ccc1S2 | i | i | i | i | i | i
CC1=NNC(=O)/C1=C\c1cn(-c2ccccc2)nc1-c1cccs1 | i | 33.6 | i | i | 30.6 | i
NS(=O)(=O)c1ccc(CNc2ncnc3sccc23)cc1 | i | i | i | i | i | i
COc1ccc(C(C(=O)NC2CCCC2)N(C(=O)c2ccoc2C)c2cc(C)cc(C)c2)cc1 (centres undefined) | i | i | i | i | i | i
O=C(Nc1nnc(SCc2ccccc2F)s1)C1=COCCO1 | i | i | i | 17.3 | i | i
